Screening data from PubChem BioAssay.
The list is not random: actives were taken first. Their share in the collection is about 4.1%.
ssDAF-12 act – S. stercoralis DAF-12 nuclear receptor activators, primary screen, cell-based, luminescence, HEK293, GRIP1 co-expression, lit1-tk-luc; Nuclear hormone receptor DAF-12 (Strongyloides stercoralis); HEK293 ssDAF-12/GRIP1 lit1-tk-luc reporter; % of 3 µM dafachronic acid response; activation, % at 6.8 µM; actives 1% (n = 370,000); AID 652126, 2013;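 active = activation above the mean over all tested compounds plus 3 SD, cut at about 0.9% in these data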
hcDAF12 agonist – H. contortus DAF-12 nuclear receptor activators, primary screen, cell-based, luminescence, HEK293, lit1-tk-luc reporter; HEK293 hcDAF-12 lit1-tk-luc reporter; 0% DMSO, 100% Δ7-dafachronic acid; activation, % at 6.8 µM; actives 1.4% (n = 370,000); AID 652067, 2013;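 active = activation above the mean of all tested compounds plus 3 SD, cut at about 5.5% in these data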
DAX1 inh-1 – DAX1 (NR0B1) inhibitors, primary screen, cell-based, HEK293, Gal4-DAX1, luciferase luminescence; Nuclear receptor subfamily 0 group B member 1 (Homo sapiens), P51843; HEK293 Gal4-DAX1 luciferase reporter; inhibition, % at 6.75 µM; actives 0.99% (n = 340,000); AID 504766, 2011;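 active = inhibition above the mean over all tested compounds plus 3 SD, cut at about 4.2% in these data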;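 note: inhibition shows as a rise in luminescence from relieved DAX1 repression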
Target sequence (P51843 207-470 limits assumed): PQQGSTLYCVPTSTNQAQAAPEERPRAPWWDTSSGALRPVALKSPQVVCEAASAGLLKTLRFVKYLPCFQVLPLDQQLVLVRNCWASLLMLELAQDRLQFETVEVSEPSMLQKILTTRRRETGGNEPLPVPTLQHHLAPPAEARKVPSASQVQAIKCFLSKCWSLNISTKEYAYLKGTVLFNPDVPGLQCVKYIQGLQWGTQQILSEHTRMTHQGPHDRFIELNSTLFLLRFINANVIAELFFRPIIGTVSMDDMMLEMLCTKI
hgDAF12 agonist – H. glycines DAF-12 receptor agonists, primary screen, cell-based, luminescence, HEK293, GAL4 fusion, UAS-luciferase; Nuclear hormone receptor DAF-12 (Heterodera glycines), GAL4 fusion; HEK293 GAL4-hgDAF12 UAS-luciferase reporter, agonist luminescence; normalized to butyrate control; activation, % at 6.8 µM; actives 1.8% (n = 370,000); AID 687014, 2013;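 active = activation above a cutoff set at the mean of all screened compounds plus 3 SD, cut at about 10% in these data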
DAX1 inh-2 – DAX1 (NR0B1) inhibitors on StAR promoter, primary screen, cell-based, luminescence, SF-1 (NR5A1), full-length DAX-1. actives 1.1% (n = 370,000). inhibition, % at 6.8 µM. HEK293T StAR-luciferase reporter, SF-1/DAX-1 repression relief;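 active = inhibition above the mean over all tested compounds plus 3 SD, cut at about 3.6% in these data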;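 note: higher inhibition means more luminescence from relief of DAX-1 repression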
LXR ag – LXR agonists, Gal4 luciferase reporter, confirmation, counter-screen for hcDAF-12 agonist project, cell-based, luminescence, HEK293, H. contortus campaign; shares compounds with hcDAF12 agonist; 3,400 tested, under 10 active; AID 743027, 2013; HEK293 Gal4-LXR tk-luc reporter, 24 h; normalized: DMSO 0%, positive control 100%; activation, % at 6.8 µM;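 active = mean percent activation of the reporter above a cutoff set as the average over tested compounds plus their standard deviation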
hcDAF12 conf – H. contortus DAF-12 receptor agonists, confirmation, cell-based, luminescence, HEK293, lit1-tk-luc, triplicate; actives 61% (n = 3,400); activation, % at 6.8 µM; shares compounds with hcDAF12 agonist; HEK293 hcDAF-12 lit1-tk-luc reporter; % of Δ7-dafachronic acid response;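 active = mean activation across triplicate tests above the threshold derived from the earlier primary screen, cut at about 5.5% in these data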
Hits are given with their value; i = inactive; nt = no result given.

SMILES	ssDAF-12 act	hcDAF12 agonist	DAX1 inh-1	hgDAF12 agonist	DAX1 inh-2	LXR ag	hcDAF12 conf
Cc1cc(C)c(S(=O)(=O)/N=C2\C=C(NS(=O)(=O)c3ccccc3)C(=O)c3ccccc32)c(C)c1	0.9	8.0	i	i	i	i	i
Cc1cccc2sc(NS(=O)(=O)c3ccccc3)nc12	i	12	i	i	i	i	i
N#C/C(=C/c1ccc(N2CCCCC2)cc1)c1cccc(F)c1	i	8.8	i	i	i	i	i
Cc1cc(C)cc(NC(=S)Nc2ccccn2)c1	i	7.5	i	i	i	i	i
S=C(NCCN1CCOCC1)Nc1ccc(Br)cc1	i	6.9	i	i	i	i	i
COCCCN1C(=O)C(CC(=O)NCCCN(C)C)CC(C(=O)N(C(C)C)C(C)C)=C1C (configuration not stated)	i	i	nt	i	i	nt	nt
Nc1ccc(N=Nc2ccccc2)c2ccccc12	i	8.2	i	i	i	i	i
N#Cc1c(NC(=O)c2ccccc2)sc2c1CCCCC2	1.0	7.0	i	13	i	i	5.9
O=C(CSc1nc2ccccc2nc1N1CCCCC1)N1CCN(C(c2ccccc2)c2ccc(Cl)cc2)CC1 (configuration not stated)	i	i	nt	i	i	nt	nt
COc1cccc(C(=O)N[C@H](C(=O)N2CCC[C@H]2C(=O)NCCc2ccccc2Cl)C(C)C)c1	i	i	nt	i	i	nt	nt
O=C(O)c1ccccc1C(=O)c1ccc2c(c1)CCC2	i	6.9	i	i	i	i	i
COc1ccccc1/C=N/N(C(C)=O)c1nc(-c2ccc(F)cc2)cs1	1.2	7.2	i	i	i	i	11
COc1cc(Cl)cc(/C=C/c2ccc3cccc(O)c3n2)c1OC	i	i	i	i	i	nt	nt
CCc1c(C)c2cc(Cl)c(O)c(CN(C)C)c2oc1=O	i	i	i	i	i	nt	nt
Fc1cccc(Cl)c1/C=N/Nc1ccccn1	i	7.0	i	i	i	i	10.0
CC(=O)/C=C/c1ccc2ccccc2n1	i	8.2	i	i	i	i	i
Cc1cc(C(=O)NCCCN(C)C)c2ccccc2n1	i	i	i	i	i	nt	nt
Cc1cccc(C(O)c2ncc(-c3ccccc3F)[nH]2)c1C (configuration not stated)	i	i	nt	i	i	nt	nt
Oc1cccc2ccc(/C=C/c3c(F)cccc3Cl)nc12	2.0	9.5	i	18	3.7	i	9.6
CCOC(=O)[C@@]12CCC3=C1N(CCC3)C(=O)[C@H](CC(=O)NCc1cccc(C(F)(F)F)c1)C2	i	i	nt	i	i	nt	nt
Cc1ccccc1N1CCN(Cc2c[nH]c3ccccc23)CC1	i	6.6	i	i	i	i	i
O=C(NNc1nc2ccccc2s1)c1ccc(F)cc1	2.1	9.6	i	i	i	i	i
Cc1ccc(CN2CCCCC(NC(=O)c3ccc(Br)cc3)C2=O)cc1 (configuration not stated)	i	i	nt	i	i	nt	nt
CCCC(=O)Nc1cccc(-c2nc3cc(C)c(C)cc3o2)c1	i	7.2	i	i	4.3	i	i
O=[N+]([O-])c1cccc2ccc(/C=C/c3ccc(F)cc3)nc12	i	8.5	i	14.2	i	i	6.0
SMILES	ssDAF-12 act	hcDAF12 agonist	DAX1 inh-1	hgDAF12 agonist	DAX1 inh-2	LXR ag	hcDAF12 conf
Clc1cccc(Cl)c1C[n+]1cccc2ccccc21	i	i	i	i	i	nt	nt
COc1ccc(CCN2C(=O)CCC2(C)c2nnnn2-c2c(C)cccc2C)cc1OC (configuration not stated)	i	i	nt	i	i	nt	nt
COc1cccc(C(=O)/C=C/Nc2ccc(S(=O)(=O)Nc3onc(C)c3C)cc2)c1	i	13	i	i	i	i	i
CCOC(=O)Cc1csc(NC(=O)c2cccs2)n1	i	i	i	i	i	nt	nt
CC1CCc2onc(C(=O)O)c2C1 (configuration not stated)	i	i	i	i	i	nt	nt
O=C(NC(c1ccc(Cl)cc1)c1ccsc1)C1CCN(CCOc2ccc(Cl)cc2)CC1 (configuration not stated)	i	i	nt	i	i	nt	nt
Nc1ccc(-c2cnc3ccccc3n2)cc1	i	7.1	nt	11.3	i	i	7.5
CN(Cc1ccc2c(c1)CCCN2C)C(=O)[C@@H](Cc1ccccc1)NC(=O)[C@H]1O[C@@H](n2ccc(=O)[nH]c2=O)[C@H](O)[C@@H]1O	i	i	nt	i	i	nt	nt
CC(C)c1ccc(-c2cc(C(=O)NN3CCN(C)CC3)c3ccccc3n2)cc1	i	7.3	i	i	i	i	6.0
COc1cc(Cn2c3ccc(NC(=O)NCCc4ccccc4)cc3c(=O)n2C)ccc1F	i	i	nt	i	i	nt	nt
C[C@H]1COC(=O)[C@H](CC(=O)OC(C)(C)C)C/C=C\C[C@H](CC(=O)N(CCO)Cc2ccccc2)C(=O)N1	i	i	i	i	i	nt	nt
c1ccc(CNc2nc3ccccc3[nH]2)cc1	i	i	i	i	i	nt	nt
N/C(=N\OC(=O)c1ccc(Cl)cc1[N+](=O)[O-])c1ccccn1	i	8.6	i	12	i	i	i
O=C(CSc1ccccc1)NCCc1ccc(F)cc1	i	i	i	i	i	nt	nt
COc1ccc2cc(C(=O)CS(=O)(=O)c3ccc(Cl)cc3)c(=O)oc2c1	i	i	nt	i	i	nt	nt
CCOC(=O)[C@@H]1CSCCS(=O)(=O)N1Cc1ccccc1	i	i	nt	i	i	nt	nt
O=S(=O)(c1ccc(F)cc1)N1CCN(CCc2ccccc2)CC1	i	6.8	i	i	i	i	i
COc1ccc(CC(=O)NCCCCc2ccccc2)cc1OC	i	i	i	i	i	nt	nt
COCCNC(=O)c1cc2c(-c3ccc(Cl)cc3)nn(C)c2s1	i	6.8	i	i	i	i	i
c1ccc(-c2ccc(-c3ccccn3)nn2)nc1	i	6.9	nt	i	i	i	8.7
